Results from the supplement of paper PMC3545927.
Some of the results follow. No count for the full screen is at hand.

Target: furin, P09958
Assay: furin cleavage Z-score vs untreated control; higher = more cleavage, active = 3.5 or more, inactive = 1 or less, 8 variable residues between constant flanks
Experimental: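 Multiplexed peptide-cDNA fusion cleavage assay. 8-mer variable peptides flanked by constant Cys-Ala (N-term) and Ala-Gly-Asn-Ala-Ser-Ala-Ser-Ala (C-term) and conjugated to a cDNA oligonucleotide were bead-immobilised via the N-terminus. They were treated with purified furin at a 1:10 enzyme:substrate ratio in 50 mM HEPES pH 7.5, 1 mM CaCl2, 100 mM NaCl for 7.5, 15 or 30 min. Released cDNA was counted by next-generation sequencing, and log counts versus no-furin controls were lowess-adjusted and converted to robust Z-scores.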

furin, P09958, sequence (P09958 whole entry): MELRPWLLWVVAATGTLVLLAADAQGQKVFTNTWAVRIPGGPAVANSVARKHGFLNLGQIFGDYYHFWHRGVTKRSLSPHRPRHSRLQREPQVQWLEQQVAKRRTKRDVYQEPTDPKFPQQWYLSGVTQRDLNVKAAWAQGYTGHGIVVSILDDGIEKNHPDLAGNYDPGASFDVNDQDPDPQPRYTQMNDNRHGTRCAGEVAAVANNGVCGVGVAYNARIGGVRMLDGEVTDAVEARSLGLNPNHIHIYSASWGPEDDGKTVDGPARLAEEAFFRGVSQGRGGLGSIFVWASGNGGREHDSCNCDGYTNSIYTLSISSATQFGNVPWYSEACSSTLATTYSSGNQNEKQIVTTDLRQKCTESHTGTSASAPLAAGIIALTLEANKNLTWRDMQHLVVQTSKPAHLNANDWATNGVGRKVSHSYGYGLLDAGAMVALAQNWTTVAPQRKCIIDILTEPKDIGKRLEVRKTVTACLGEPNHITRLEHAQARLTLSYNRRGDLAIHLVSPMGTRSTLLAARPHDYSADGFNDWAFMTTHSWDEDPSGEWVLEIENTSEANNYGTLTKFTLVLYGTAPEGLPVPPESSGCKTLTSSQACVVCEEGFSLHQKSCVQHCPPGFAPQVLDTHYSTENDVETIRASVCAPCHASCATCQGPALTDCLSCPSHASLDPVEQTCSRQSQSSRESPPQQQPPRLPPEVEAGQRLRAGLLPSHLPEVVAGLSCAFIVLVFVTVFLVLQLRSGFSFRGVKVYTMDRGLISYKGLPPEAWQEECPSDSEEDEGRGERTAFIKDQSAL

Sequence | furin cleavage Z-score (7.5 min) | furin cleavage Z-score (15 min) | furin cleavage Z-score (30 min)
CADPMEECSQAGNASASA [HC1819] | 0.273 (inactive) | -1.88 (inactive) | -0.65 (inactive)
CAELEVPCHRAGNASASA [HC2445] | 0.172 (inactive) | 0.852 (inactive) | 0.435 (inactive)
CAMGFSYDTRAGNASASA [HC1478] | -0.658 (inactive) | -1.06 (inactive) | -0.421 (inactive)
CATTMCSGSWAGNASASA [HC1866] | -0.934 (inactive) | -1.58 (inactive) | -0.286 (inactive)
CAVVCCSMSVAGNASASA [HC2090] | -0.627 (inactive) | 0.955 (inactive) | 1.16
CARDKRKQRQAGNASASA [FS-2205] | 1.77 | 4.76 (active) | 3.43
CARSKRALENAGNASASA [FS-2523] | 9.22 (active) | 11 (active) | 8.18 (active)
CARSKRIWLDAGNASASA [FS-1929] | 0.312 (inactive) | 0.0956 (inactive) | 0.362 (inactive)
CARDKRKLGAAGNASASA [FS-1691] | -0.964 (inactive) | 0.648 (inactive) | 1.45
CARSKRVLWDAGNASASA [FS-2525] | -1.38 (inactive) | -1.33 (inactive) | -0.22 (inactive)
CARSKRRDANAGNASASA [FS-2306] | -0.438 (inactive) | 0.401 (inactive) | 2.07
CARSKRGTEDAGNASASA [FS-3084] | 8.96 (active) | 9.33 (active) | 8.39 (active)
CADGPDGPEEAGNASASA [CS6] | -0.625 (inactive) | -0.697 (inactive) | 0.000165 (inactive)
CAVSVIPTSGAGNASASA [HC872] | -1.15 (inactive) | -1.43 (inactive) | -0.759 (inactive)
CALALLSCLTAGNASASA [HC250] | 0.23 (inactive) | 0.192 (inactive) | 0.0802 (inactive)
CASCQRRTRFAGNASASA [FS-379] | -0.682 (inactive) | 1.81 | 2.4
CAASHRSTRFAGNASASA [FS-1309] | 0.749 (inactive) | 3.07 | 5.05 (active)
CADAAARVTAAGNASASA [HC1130] | -0.857 (inactive) | -0.374 (inactive) | -0.0041 (inactive)
CAASPRVARFAGNASASA [FS-1586] | 7.18 (active) | 7.05 (active) | 9.24 (active)
CAAGHAVGIFAGNASASA [HC747] | 0.991 (inactive) | -0.922 (inactive) | -0.149 (inactive)
CAASIRHARFAGNASASA [FS-580] | 4.24 (active) | 6.42 (active) | 7.16 (active)

Sequence | furin cleavage Z-score (7.5 min) | furin cleavage Z-score (15 min) | furin cleavage Z-score (30 min)
CADAARVARFAGNASASA [FS-220] | 1.88 | 3.12 | 3.56 (active)
CAEVTCHRPSAGNASASA [HC2358] | 0.503 (inactive) | 1.09 | -0.419 (inactive)
CASTPCSCHLAGNASASA [HC2540] | -2.32 (inactive) | -0.121 (inactive) | -0.978 (inactive)
CAVVCCSMPYAGNASASA [HC2079] | 1.07 | 1.5 | 0.76 (inactive)
CAMEECSQHRAGNASASA [HC1773] | 0.467 (inactive) | 0.921 (inactive) | 2.83
CAAQQTRGLLAGNASASA [HC677] | -1.39 (inactive) | -0.431 (inactive) | 0.105 (inactive)
CARRARQARRAGNASASA [FS-1071] | -0.692 (inactive) | 0.798 (inactive) | 2.53
CAPRARAARRAGNASASA [FS-1550] | 4.8 (active) | 6.53 (active) | 7.08 (active)
CARRARASDRAGNASASA [FS-2176] | 3.3 | 2.19 | 4.92 (active)
CAIKARAACRAGNASASA [HC1519] | 0.264 (inactive) | -0.0832 (inactive) | 0.862 (inactive)
CASLRAFTEAAGNASASA [HC1538] | -0.614 (inactive) | -1.13 (inactive) | 0.282 (inactive)
CATLGRHRRIAGNASASA [FS-305] | 0.637 (inactive) | 4.75 (active) | 4.61 (active)
CASLVRNRRIAGNASASA [FS-626] | 3.81 (active) | 7.06 (active) | 7.84 (active)
CALYNRTRRIAGNASASA [FS-61] | -0.475 (inactive) | 0.0321 (inactive) | 0.723 (inactive)
CAYLARNARIAGNASASA [FS-319] | -0.614 (inactive) | -1.5 (inactive) | 0.218 (inactive)
CANKNRLRRIAGNASASA [FS-696] | 2.17 | 3.21 | 3.66 (active)
CAGLSRHRRIAGNASASA [FS-1329] | 4.21 (active) | 4.36 (active) | 4.6 (active)
CAEINRPRRIAGNASASA [FS-156] | 0.686 (inactive) | -0.166 (inactive) | 0.217 (inactive)
CAVGSKQRRIAGNASASA [FS-631] | -0.93 (inactive) | -0.511 (inactive) | -0.419 (inactive)
CALSTGCVVIAGNASASA [HC998] | -0.865 (inactive) | -1.26 (inactive) | 1.11
CAAAGLQDCTAGNASASA [HC1523] | -0.616 (inactive) | -1.19 (inactive) | -0.342 (inactive)
